The source of these data is PubChem BioAssay AID2284199 (EPA ToxCast).

Active and inactive are the calls of the source. The calls were made as follows: active = hit-call score of the fitted dose curve at least 0.9, where 1 is the maximum; inactive = score below 0.9.

Sequence of rat Vesicular Monoamine Transporter (VMAT2), Slc18a2 (gene 25549) (Q01827 whole entry, looked up): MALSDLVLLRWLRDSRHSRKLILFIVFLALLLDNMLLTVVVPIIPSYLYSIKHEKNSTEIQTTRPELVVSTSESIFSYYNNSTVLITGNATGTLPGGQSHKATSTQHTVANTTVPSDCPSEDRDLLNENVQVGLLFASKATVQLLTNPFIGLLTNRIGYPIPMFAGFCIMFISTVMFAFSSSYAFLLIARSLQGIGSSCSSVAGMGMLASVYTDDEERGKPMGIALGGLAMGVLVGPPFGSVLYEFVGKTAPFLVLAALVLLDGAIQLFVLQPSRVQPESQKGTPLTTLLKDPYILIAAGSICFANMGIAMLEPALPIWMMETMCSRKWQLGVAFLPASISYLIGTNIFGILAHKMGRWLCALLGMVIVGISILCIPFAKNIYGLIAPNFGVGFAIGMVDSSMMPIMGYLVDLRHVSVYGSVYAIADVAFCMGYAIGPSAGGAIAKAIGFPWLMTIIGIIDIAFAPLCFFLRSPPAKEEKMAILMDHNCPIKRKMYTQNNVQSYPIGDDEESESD

The target of the assay is rat Vesicular Monoamine Transporter (VMAT2), Slc18a2 (gene 25549) (UniProt Q01827). Description: ERF_TW_TR_rSLC18A2: Eurofins (ERF) Radioligand Binding LeadHunter Assay for rat Vesicular Monoamine Transporter (VMAT2) Antagonism. How it is done:
ERF_TW_TR_rSLC18A2 is a biochemical, single-readout assay that uses extracted gene-proteins in a cell-free assay. Measurements were taken 0.5 hour after chemical dosing in a 96-well plate. See VMAT2 Rat Vesicular Monoamine Transporter Binding (Antagonist Radioligand) Assay, Panlabs.ERF_TW_TR_rSLC18A2 is an assay component calculated from the ERF_TW_TR_rSLC18A2 assay. It is designed to measure radioligand binding using a type of binding reporter as detected by scintillation counting with radiometry technology.Data from the assay component ERF_TW_TR_rSLC18A2 was analyzed at the assay endpoint, ERF_TW_TR_rSLC18A2, in the positive analysis fitting direction relative to DMSO as the negative control and baseline of activity. Using a type of binding reporter, loss-of-signal activity can be used to understand changes in transporter binding as they relate to gene SLC18A2. To generalize the intended target to other relatable targets, this assay endpoint is annotated to the transporter intended target family, where the subfamily is vesicular transporter.
This assay measures binding of [3H]Dihydrotetrabenazine to sites associated with the vesicular monoamine uptake transporter. […] Membranes are filtered and washed, the filters are then counted to determine [3H]Dihydrotetrabenazine specifically bound. […]
For `O=C(/C=C/c1ccc(O)cc1)CC(=O)/C=C/c1ccc(O)cc1`, the half-maximal activity concentration (AC50) was 283 nM (active). On to `COc1cc(CCC(=O)CC(=O)CCc2ccc(O)c(OC)c2)ccc1O`, for which the AC50 is 5000 nM (active).
